Data on 95 molecules can be found in PubChem BioAssay AID1259422 (The Scripps Research Institute Molecular Screening Center, 2018).

What is called inhibition is the change of the read-out against control, counted positive when it falls.

Where “and” joins values, the source holds several entries; their conditions need not be identical. Identical values can stand only once. Screen size: about 640,000 compounds; about 9,300 (1.5%) were called active. Rule as the data show it: active = inhibition above about 32%; inactive = the rest. What follows is part of a selection rich in actives, with near analogues and random picks from the rest.

The test in a line: TEAD-YAP interaction inhibition, primary screen, TEAD-YAP interaction inhibitor project, luminescence, HEK-TIYL cells (AID 1259422).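 Also: 0% = median of test compound wells and 100% = reference inhibitor wells.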 Particulars: TEAD-Gal4/YAP UAS-luciferase luminescence, at 9.12 µM, stronger effect = higher value.
With `Cc1cncn(CC(=O)NCCc2csc(-c3ccccc3)n2)c1=O`, the inhibition is -3.04% (inactive).
With `COc1cccc(CN2CCN(Cc3cn[nH]c3-c3cccc(F)c3)CC2CCO)c1` (stereo not given), the inhibition was 6.95% (inactive).
`COc1ccc(NC(=O)/C(=C\c2ccc3c(c2)OCO3)NC(=O)c2ccccc2Cl)c(OC)c1`: the inhibition was 21.2% (inactive).
As to `Cc1nc(N2CCN(c3ccccn3)CC2)c2c(C)c(C(=O)N3CCN(Cc4ccc5c(c4)OCO5)CC3)sc2n1`, the inhibition was 36.8% (active).
`CC(=O)NC(NC(C)=O)c1cccnc1`: the inhibition is -0.95% (inactive).
Turning to `CCOc1ccc(C2C(C#N)=C(N)N(c3ccc(F)cc3)C3=C2C(=O)CCC3)cc1` (stereo not given), the inhibition was -0.96% (inactive).
Regarding `COc1ccc(NC(=S)Nc2ccc(OC)cc2)cc1`, the inhibition is -17.9% (inactive).
With `COc1ccc(S(=O)(=O)CCC(=O)Nc2ccc(C)cc2Br)cc1`, the inhibition was -9.1% (inactive).
Take `CC(=O)c1ccc(N2CCN(c3cccc[n+]3C)CC2)cc1`: the inhibition is -8.59% (inactive).
Regarding `O=C1C(Nc2ccc(F)c(F)c2)=C(N2CCCC2)C(=O)c2ccccc21`, the inhibition is -1.87% (inactive).
Under `COc1cccc2c(=O)n(CC(=O)NCc3ccccc3)ccc12` stands 38.8% (active).
With `Cc1cnnn1-c1ccc(Nc2nccc(-c3cc(C#N)cc(N4CCOCC4)c3)n2)cc1`, the inhibition was 1.73% (inactive).
As to `COc1ccccc1N1CCN(Cc2cc(=O)c(OCc3ccc(Cl)cc3)co2)CC1`, the inhibition was 6.69% (inactive).
In the case of `CC1=C(C#N)C(c2ccc3c(c2)OCO3)C2=C(CC(C)(C)CC2=O)N1` (stereo not given), the inhibition is 10.8% (inactive).
Consider `CCCC1(C2CCN(C(=O)c3ccc(F)c(F)c3)CC2)NC(=O)N(CC2CCCO2)C1=O` (stereo not given), for which the inhibition was -9.71% (inactive).
`CCOc1cccc(NC(=O)c2ccc(F)c(S(=O)(=O)N(CC)c3cccc(C)c3)c2)c1`: the inhibition is -0.19% (inactive).
For the molecule `N#Cc1c(NC(=O)CSc2ccc([N+](=O)[O-])cn2)sc2c1CCCC2`, the inhibition was -0.26% (inactive).
With `O=C(NCc1ccccc1)C1CC12CCN(C(=O)Cc1ccsc1)CC2` (stereo not given), the inhibition was -4.7% (inactive).
Turning to `CCN(CC(=O)Nc1ccccc1OC)Cc1nc2scc(-c3ccccc3)c2c(=O)[nH]1`, the inhibition is -1.6% (inactive).
`Cc1csc(NC(=O)/C=C/c2ccc(F)cc2)n1`: the inhibition was -40.2% (inactive).
`O=C1CCC(=O)N1CC(=O)N(Cc1ccccn1)c1nc2ccccc2s1`: the inhibition is 18.1% (inactive).
For the molecule `COc1ccc(-c2cc(NC3CC3)nc(N)n2)cn1`, the inhibition was -43.5% (inactive).
Under `CCOC(=O)c1cnn(-c2nc3ccccc3s2)c1CNC(C)c1ccco1` (stereo not given) stands -20.8% (inactive); under `COc1ccc(Nc2nc3nonc3nc2Nc2ccc(OC)cc2OC)c(OC)c1`, -7.35% (inactive).
`O=C(NCc1ccc(F)cc1)c1ccc2nc3[nH]c4ccccc4c3nc2c1`: the inhibition was 4.49% (inactive).
For the molecule `CCOC(=O)c1ccccc1Nc1nc(-c2ccc(OC)cc2)no1`, the inhibition was 8.95% (inactive).
`CCn1c(=O)[nH]c(=O)c2c(C(F)(F)F)cc(C(F)(F)F)nc21`: the inhibition was -11.4% (inactive).
For `CCn1c(CNc2c(C)cccc2C)nnc1SCC(N)=O`, the inhibition was -2.12% (inactive).
On to `CCCc1cc(=O)[nH]c2nnc(SCC(=O)Nc3cc(OC)ccc3OC)n12`, for which the inhibition is -0.38% (inactive).
On to `c1ccc(Nc2nc(Nc3ccc(N4CCOCC4)cc3)c3ncn(-c4ccccc4)c3n2)cc1`, for which the inhibition was 3.79% (inactive).
Under `Nc1nc(=O)n(C2OC(CO)C(O)C2O)cc1Br` (stereo not given) stands 5.2% (inactive); under `Oc1ccc2ccccc2c1/C=N/Nc1nccnc1Cl`, -25.8% (inactive); under `Cc1ccc(NC(=O)c2ccc(C#N)cc2)c(C(=O)c2ccccc2)c1`, 4.87% (inactive).
As for `NC1=NC(=Nc2ccc(N3CCCCC3)cc2)c2ccccc21`, the figure is 60.5% (active).
In the case of `Cc1cc(C)n(-c2nc(Nc3ccc(OC(F)(F)F)cc3)nc(-n3nc(C)cc3C)n2)n1`, the inhibition was -10.5% (inactive).
Take `c1cn(-c2ccc(Nc3nc4ncnc(NC5CC5)c4[nH]3)cc2)cn1`: the inhibition was 45.5% (active).
Regarding `O=C(c1ccc([N+](=O)[O-])cc1)N1CCN(c2cccc(Cl)c2)CC1`, the inhibition is -1.04% (inactive).
For the molecule `COC(=O)C1=CN(Cc2ccc(F)cc2)C=C(C(=O)OC)C1c1ccc(C)s1`, the inhibition is 3.1% (inactive).
Consider `COc1ccc(OC)c(C2/C(=C(\O)c3ccc(Br)cc3)C(=O)C(=O)N2CCCn2ccnc2)c1` (stereo not given), for which the inhibition was -4.36% (inactive).
As for `CCN1C/C(=C/c2ccc(NC(C)=O)cc2)C(=O)/C(=C/c2ccc(NC(C)=O)cc2)C1`, the figure is 77.6% (active); as for `CCOC(=O)c1cccc(NC(=O)Cn2cc3c(n2)CCCCC3)c1`, 8.83% (inactive); as for `CCOC(=O)c1c(-c2ccc(Br)cc2)csc1NC(=O)COC`, -10.8% (inactive).
For the molecule `CCOc1ccc(Cl)cc1S(N)(=O)=O`, the inhibition is -4.54% (inactive).
Take `COc1ccc(C2(C)SC(NC(C)=O)=NN2C(C)=O)cc1` (stereo not given): the inhibition is 17.7% (inactive).
`CCN(CC)C(=O)c1sc(NC(=O)c2c(-c3ccccc3)noc2C)c(C(=O)OC(C)C)c1C`: the inhibition is 2.03% (inactive).
Under `COc1ccc(CCNC(=O)c2cc(-c3ccccc3OC)n[nH]2)cc1OC` stands 2.42% (inactive).
As to `CS(=O)(=O)c1cccc(S(=O)(=O)N2CCCc3ccccc32)c1`, the inhibition is 3.88% (inactive).
Regarding `COc1cc(/C=N/NC(=O)c2cccs2)cc(OC)c1OC`, the inhibition was -55.4% (inactive).
Consider `COc1c(C)c2c(c(O)c1C/C=C(\C)CCC(=O)O)C(=O)OC2`, for which the inhibition was 39.5% (active) and 67.1% (active).
On to `COc1ccccc1N1CCN(C(=O)COc2ccc(Cl)cc2C)CC1`, for which the inhibition was 58.5% (active).
As for `Cc1cnc(-c2c(C)noc2C)nc1Nc1ccc(N2CCOCC2)cc1`, the inhibition is -11.4% (inactive).
Take `N#Cc1cc(-c2ccnc(Nc3ccc(-n4cnc(-c5ccccn5)n4)cc3)n2)cc(N2CCOCC2)c1`: the inhibition is 43.5% (active).
For `CCN1C(=O)/C(=C/c2ccc(OCC(=O)O)cc2)SC1=S`, the inhibition is -16.2% (inactive).
With `O=C(Nc1ccc(Oc2ccc3ccccc3c2Cl)c(Cl)c1)c1cc2cc(Cl)ccc2oc1=O`, the inhibition is 5.28% (inactive).
In the case of `O=C(Nc1ccc(-c2cn3ccccc3n2)cc1)c1ccc(Br)cc1`, the inhibition was -5.14% (inactive).
On to `Nc1nonc1-c1nc2ccccc2n1CC(=O)Nc1cccc(F)c1`, for which the inhibition was 40.7% (active).
For `CCCCOC(=O)C1=C(C)NC2=C(C(=O)CC(C)(C)C2)C1c1ccc(Cl)cc1Cl` (stereo not given), the inhibition is 1.21% (inactive).
As for `Cc1cc2nn(-c3ccccc3)nc2cc1NC(=S)NC(=O)c1oc2ccccc2c1C`, the inhibition is 7.4% (inactive).
As for `CN(C(=O)c1cccs1)C(Cc1ccccc1)C1CCN(C(=O)C2CCOC2)CC1` (stereo not given), the figure is -13% (inactive); as for `CCOc1ccc(-n2c(-c3ccc4c(c3)OCCO4)c[n+]3c2CCCCC3)cc1`, 85.2% (active).
For `O=C(NCC1CCCN(Cc2cccn2-c2ncccn2)C1)c1n[nH]c2ccccc12` (stereo not given), the inhibition was 33.7% (active).
`CCOC(=O)C1=C(C)NC(=S)NC1c1cc(OC)ccc1Br` (stereo not given): the inhibition is -4.97% (inactive).
As for `COc1ccc(/C(C)=N/Nc2nc3ccccc3[nH]2)cc1`, the inhibition was -5.09% (inactive).
Under `N#Cc1c(NC(=O)c2cc3ccccc3c(=O)o2)sc2c1CCCCC2` stands 4.91% (inactive); under `COc1ccc(-c2cn3c4ccccc4n(N)c3n2)cc1`, 90% (active); under `Cc1cc(/C=C2/SC(=O)N(C)C2=O)c(C)n1-c1ccc(I)cc1`, -24.8% (inactive).
As for `CCCCn1c(N)c(N2CCOCC2)c(=O)[nH]c1=O`, the figure is 2.71% (inactive).
Under `CCC(C)n1c(N(C)Cc2ccccc2)nc2c1c(=O)[nH]c(=O)n2C` (stereo not given) stands 49.9% (active); under `N/C(=N\OC(=O)CCCOc1ccc(Cl)cc1Cl)c1nonc1N`, -6.56% (inactive); under `CCc1nc2nonc2c2nc3ccccc3n12`, -7.01% (inactive).
`COc1ccc(/C=C2\C(=O)N(c3ccc(Cl)c(C(=O)O)c3)N=C2C)cc1Br`: the inhibition is 0.17% (inactive).
On to `Cc1ccc(CN(C)Cc2c(C(=O)N3CCN(C4CCCCC4)CC3)nc3ccccn23)o1`, for which the inhibition is -4.7% (inactive).
As to `N#Cc1cnn(-c2nc3ccccc3[nH]2)c1N`, the inhibition is -4.74% (inactive).
`O=S1(=O)Nc2cccc3cccc1c23`: the inhibition is 9.46% (inactive).
As for `COc1ccc(Cn2c(NCCO)nc3c2c(=O)n(C)c(=O)n3C)cc1`, the figure is 40.8% (active); as for `COc1ccc(C(=O)n2nnc3ccccc32)cc1`, -1.4% (inactive).
As for `Cc1cnc(CNc2cc(-c3cncc(-c4ccc(F)cc4)c3)nc(C)n2)cn1`, the figure is 33% (active).
Under `COc1ccc(N2CC(O)=C(c3nc4ccccc4c(=O)[nH]3)C2=N)cc1` stands 0.42% (inactive); under `CC(C)N(CC(=O)N1c2ccccc2CC1C)Cc1ccccc1` (stereo not given), -1.32% (inactive); under `Cc1ccc(-c2cnn3c(NCCCN4CCOCC4)ccnc23)cc1C`, 10.5% (inactive).
In the case of `CCC(CO)Nc1ccc2ncc(-c3ccc(N4CCOCC4)cc3)n2n1` (stereo not given), the inhibition is -1.73% (inactive).
As to `COCCOC(=O)c1c(C)oc2ccc(NS(=O)(=O)c3ccc(Cl)cc3)cc12`, the inhibition was -2.27% (inactive).
Turning to `O=C(O)c1cc(N2C(=O)/C(=C/c3ccc(O)cc3)SC2=S)ccc1O`, the inhibition was 1.88% (inactive).
For the molecule `O=C(NCCCN1CCCC1=O)c1ccc2c(c1)N(Cc1ccccc1)C(=O)CS2=O` (stereo not given), the inhibition is -1.97% (inactive).
On to `COc1ccc(OCCSc2nnc3nc(C)cc(C)n23)cc1`, for which the inhibition was 0.54% (inactive).
Under `CCS(=O)(=O)c1cc([N+](=O)[O-])c(Sc2ccccc2N)s1` stands 75.8% (active); under `COc1ccccc1NC(=O)CSc1n[nH]c(C)n1`, 5.98% (inactive); under `O=c1oc2ccc(Br)cc2cc1-c1cn2c(n1)sc1ccccc12`, 2.88% (inactive).
For `Cc1noc(C)c1S(=O)(=O)N1CCCC(C(=O)Nc2cccc(Cl)c2C)C1` (stereo not given), the inhibition is 3.39% (inactive).
As to `COc1ccc(CCNc2nc(Nc3ccc(-n4ccnc4)cc3)nc3c2ncn3-c2ccsc2)cc1`, the inhibition was 65.1% (active).
Turning to `COCCNc1nc(-c2ccc(C)cc2)ccc1C(=O)N1CCN(C)CC1`, the inhibition is -12% (inactive).
As to `Cc1ccc(N2CCN(C(=O)c3c(F)cccc3Cl)CC2)nn1`, the inhibition was -8.28% (inactive).
Consider `CCC(=O)Nc1ccccc1-c1nnn(CC(=O)Nc2ccc(CC)cc2)n1`, for which the inhibition is 12.7% (inactive).
As for `Fc1ccc(-c2cnc3ccc(NC4CCOCC4)nn23)cc1Cl`, the inhibition is 43.8% (active).
For the molecule `O=C(NCCO)c1cccc(-c2cnn3c(N4CCCCC4CCO)ccnc23)c1` (stereo not given), the inhibition was -6.65% (inactive).
